# Measurements published in PubChem BioAssay (NCI).
# This is part of a sample that, as a whole, favours compounds with a hit. Of some 79,000 tested, about 15% had one in any assay. A number with no mark means an inactive call. Activity calls are given as the source filed them. Rule as the data show it: active = growth inhibition above about 70%; inactive = the rest.
# Key:
# [1] = NCI Yeast Anticancer Drug Screen. Data for the rad50 strain (AID 155);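 also: 0% = growth of vehicle-only cultures of the same strain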; conditions: S. cerevisiae rad50 strain growth inhibition; at 50.0 µM; stronger effect = higher value
# In short: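 A DNA repair-deficient yeast mutant serves as the test organism; compound-induced growth inhibition is calculated against vehicle-treated cells.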
# [2] = NCI Yeast Anticancer Drug Screen. Data for the mec2-1 strain (AID 157); conditions: S. cerevisiae mec2-1 strain, at 50.0 µM, stronger effect = higher value
# In short: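 Mutant yeast (mec2-1) grown with compound; growth inhibition relative to vehicle control reported.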
# [3] = NCI Yeast Anticancer Drug Screen. Data for the sgs1 mgt1 strain (AID 161);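 also: 0% = growth of cultures given vehicle only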; conditions: S. cerevisiae sgs1 mgt1 strain, at 50.0 µM, stronger effect = higher value
# In short: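 Compounds are added to genetically altered yeast, and growth is compared with cultures given vehicle alone to give percent inhibition.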
# [4] = NCI Yeast Anticancer Drug Screen. Data for the cln2 rad14 strain (AID 165);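 also: 0% = growth equal to vehicle treated cultures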; conditions: S. cerevisiae cln2 rad14 strain, at 50.0 µM, stronger effect = higher value
# In short: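 Readout is yeast growth inhibition versus vehicle-treated controls, using a strain with cln2 and rad14 alterations exposed to compound.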
# [5] = NCI Yeast Anticancer Drug Screen. Data for the bub3 strain (AID 167); conditions: S. cerevisiae bub3 mutant strain, at 50.0 µM, stronger effect = higher value
# In short: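 Inhibition values come from growth of compound-treated mutant yeast normalised to vehicle-treated controls.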
# [6] = NCI Yeast Anticancer Drug Screen. Data for the mlh1 rad18 strain (AID 175); conditions: S. cerevisiae mlh1 rad18 strain growth inhibition; at 50.0 µM; stronger effect = higher value
# In short: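 Genetically defined yeast (DNA repair-deficient) exposed to compounds; growth inhibition determined relative to vehicle.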
Structure (SMILES),growth inhibition [1],growth inhibition [2],growth inhibition [3],growth inhibition [4],growth inhibition [5],growth inhibition [6]
CCc1ccc(NC(=O)C(c2ccccc2)c2ccccc2)cc1,8.6%,13.3%,2.35%,11.8%,20.6%,-9.1%
O=[n+]1c(-c2ccccc2)c(-c2ccccc2)n([O-])c2cc3ccccc3cc21,28.7%,3.65%,12.2%,-24.6%,6.05%,26.4%
Cc1nc(N)c2c(n1)C(Cc1ccccc1)N(C(=O)c1ccccc1)C2 (stereo unspecified),-5.6%,-4.3%,-24.1%,-24.4%,6.55%,-17.4%
CCN(CC)CCNc1ccc(OC)c2sc3ccccc3c(=O)c12,53.6%,25.4%,20.9%,-7.85%,40.4%,24.6%
ClCc1nnc(-c2ccccc2)o1,14.8%,-2.9%,-16.2%,-43%,-16.2%,-4.75%
O=C=Nc1ccc([N+](=O)[O-])cc1,-0.9%,15.7%,1.2%,-20.6%,32.9%,-8.75%
Cc1nc2n(c1C(N)=O)CCS2,5.15%,-5.65%,-5%,-55.8%,-10.7%,-10.7%
CC(C)C(=O)Oc1cc2c(=O)oc3c(OC(=O)C(C)C)c(OC(=O)C(C)C)cc4c(=O)oc(c1OC(=O)C(C)C)c2c34,40.1%,12.6%,25.6%,13.7%,31.6%,48.5%
COC(C)(C)C/C=C/C(C)=C/C=C/C(C)=C\C=C\C(C)=C\C=C\C=C(C)\C=C\C=C(C)\C=C\C=C(C)\C=C\CC(C)(C)OC,-10.8%,-1.65%,-26.9%,2.25%,-12.2%,-12.1%
N#CSCC(=O)CCC(=O)O,-2.75%,0.7%,-8.8%,-15%,3.75%,-1.1%
CCCCCCCCCCCCCCCCCCCCCCCCSC(=N)N,10.6%,0.15%,16.5%,26.4%,-6.15%,12.9%
CCOC(=O)C(C#N)C(=O)c1ccccc1-c1ccccc1[N+](=O)[O-] (stereo unspecified),7.9%,1.1%,3.35%,-9.4%,-13.2%,5%
CC(=O)Oc1ccc2c(c1)CC[C@@H]1C2[C@@H](O[N+](=O)[O-])C[C@@]2(C)C1CC[C@@H]2O (stereo partly specified),25.5%,43.3%,77.2% (active),62%,31.9%,57.8%
COc1cccc(CN(CCc2cccc(OC)c2OC)C(=O)CN2CCOCC2)c1O,-3.8%,9.35%,-0.05%,8.8%,4.9%,-23.1%
CC(=O)N(C)C1=C(Sc2ccc([N+](=O)[O-])cc2)C(=O)c2ccccc2C1=O,97% (active),99.5% (active),97.5% (active),99% (active),99.1% (active),98.9% (active)
COC(=O)c1cccc2ccc3cccc(C=O)c3c12,-29.4%,6.6%,-5.9%,-30.8%,12.2%,-14.5%
Cc1cccc(C)c1NC=O,4.7%,-2.35%,-3.3%,1.45%,-9.8%,8.9%
COC1=CC(=O)C(C2CC(=O)c3c(O)cc(O)cc3O2)=CC1=O (stereo unspecified),-4.2%,0.85%,11.2%,7.95%,-20.8%,-63.9%
Cn1nnc2c(C(N)=O)ncn2c1=O,-11.4%,-18.5%,-28.5%,-25.2%,-26.6%,-77%
Cc1ccc(NC(=O)C(Br)C(Br)c2ccccc2)cc1Cl (stereo unspecified),94.2% (active),95.8% (active),96.6% (active),95.2% (active),94.7% (active),95.8% (active)
C=CCNC(=S)Nc1ccc(OC(=O)NC2CCCCC2)cc1,6.4%,23.6%,15.1%,-7.85%,-2.4%,31.9%
